The assay is described as follows: NCI Yeast Anticancer Drug Screen. Data for the rad14 strain (AID 159).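 Note: 0% = growth of vehicle-treated control cultures.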 As to conditions: S. cerevisiae rad14 strain growth inhibition, active compounds read high. How it is done: Growth inhibition of yeast strains with defined genetic alterations is measured as a screen for potential anti-cancer activity. Selected strains with alterations in DNA damage repair or cell cycle control were exposed to compounds and growth inhibition was measured relative to vehicle treated controls. The strain used in this assay is rad14

The panel holds about 79,000 compounds, 15% with a hit somewhere; the sample as a whole holds those more often. Unmarked numbers belong to inactive results. Calls of active or inactive are those of the source. Cut-off read from the data, not from the text of the source: active = growth inhibition above about 70%; inactive = the rest.

With `COc1ccc(CCN2C(=O)C=CC2=O)cc1OC`, the growth inhibition by setting is: (at 1.2 µM) -10%; (at 3.7 µM) 3%; (at 11.0 µM) 63%; (at 33.0 µM) 99% (active); (at 100.0 µM) 99% (active).

As to `Cc1[nH]nc(C(F)(F)F)c1N=NN(C)C`, the growth inhibition is, setting by setting: (at 1.2 µM) 2%; (at 3.7 µM) 10%; (at 11.0 µM) 54%; (at 33.0 µM) 99% (active); (at 100.0 µM) 99% (active).

As to `COc1ccc2c(Cc3c4ccccc4cc4ccccc34)cncc2c1O`, the growth inhibition is, setting by setting: (at 1.2 µM) 6%; (at 3.7 µM) 7%; (at 11.0 µM) 27%; (at 33.0 µM) 95% (active); (at 100.0 µM) 93% (active).

`CCCCCC/C(C)=N/Nc1ccc([N+](=O)[O-])cc1[N+](=O)[O-]`: the growth inhibition is -1% (at 1.2 µM); -2% (at 3.7 µM); 17% (at 11.0 µM); 23% (at 33.0 µM); 2% (at 100.0 µM).

For the compound `CN(NC(=O)/C(=C/C=C/c1ccccc1)NC(=O)c1ccccc1)C1=C(Cl)C(=O)[N+](c2ccccc2)=CC1`, the growth inhibition is, setting by setting: (at 1.2 µM) -1%; (at 3.7 µM) -4%; (at 11.0 µM) 2%; (at 33.0 µM) 13%; (at 100.0 µM) 29%.

As to `Cc1c2ccncc2c(C)c2c1oc1ccccc12`, the growth inhibition was 5% (at 1.2 µM); 29% (at 3.7 µM); 48% (at 11.0 µM); 93% (active) (at 33.0 µM); 98% (active) (at 100.0 µM).

As to `OC(c1ccc(Br)cc1)(c1cccs1)C1CC1` (stereo not given), the growth inhibition by setting is: (at 1.2 µM) 5%; (at 3.7 µM) 13%; (at 11.0 µM) 27%; (at 33.0 µM) 97% (active); (at 100.0 µM) 97% (active).

`Oc1ccc(Br)cc1C=Nc1cccc(C(F)(F)F)c1`: the growth inhibition runs as follows: (at 1.2 µM) 6%; (at 3.7 µM) 13%; (at 11.0 µM) 91% (active); (at 33.0 µM) 97% (active); (at 100.0 µM) 97% (active).

For the origin of these results see PubChem BioAssay (NCI).
